# According to ChEMBL document CHEMBL4513146, “CO-ADD screening of Karazin Kharkiv National University (Ukraine) compounds”:
# Measured potencies and affinities stand elsewhere.
# Assays:
# [1] = test system: Klebsiella pneumoniae; details: Concentration 32 ug.mL-1;; ASSAY_TEST Inhibition of Bacterial Growth; detection method Absorption (OD600); MEDIA CAMHB; plate type 384well; NBS; CORNING #3640; time 18 hr
# [2] = test system: Candida albicans; details: Concentration 32 ug.mL-1; ASSAY_TEST Inhibition of Fungal Growth; detection method Absorption (OD530)
# [3] = test system: Cryptococcus neoformans; details: Concentration 32 ug.mL-1; ASSAY_TEST Inhibition of Fungal Growth; detection method Resazurin; Absorption (OD600-OD570); plate type 384well; NBS; CORNING #3640
SMILES,Inhibition [1] [%],Inhibition [2] [%],Inhibition [3] [%]
C=Cc1ccc(Cn2nc3c(=O)n(-c4cccc(Cl)c4C)ccn3c2=O)cc1,-0.98,-0.15,-8.23
COc1ccc(NC(=O)CSc2nnc3c(=O)n(-c4ccc(Br)cc4)ccn23)cc1,8.82,5.75,-12.25
Cc1ccc(NC(=O)Cn2nc3cc(C)nc(Nc4ccc(F)c(C)c4)n3c2=O)cc1,11.85,7.21,-5.79
Cc1ccc(Oc2nccn3c(=O)n(CC(=O)Nc4cc(F)ccc4F)nc23)cc1,10.7,4.41,-11.42
COC(=O)c1ccc(CN(c2ccc(Cl)cc2)S(=O)(=O)c2ccc3nncn3c2)o1,0.53,-1.37,-1.27
COc1ccc(Cl)cc1NC(=O)Cn1nc2c3cc(-c4ccc(C)c(C)c4)nn3ccn2c1=O,-20.97,12.28,-11.29
CCOc1ccc(-n2ccn3c(SCC(=O)NCc4ccc(Cl)cc4)nnc3c2=O)cc1,11.7,0.49,-7.68
COc1ccc(NC(=O)Cn2nc3ccc(-c4ccccc4)nn3c2=O)cc1Cl,-6.25,19.43,-3.35
Cc1ccc(-c2ccc3nn(CC(=O)Nc4ccc(Cl)cc4F)c(=O)n3n2)cc1,13.29,-0.74,-20.92
O=c1n(Cc2nc(-c3ccc(OC(F)(F)F)cc3)no2)nc2ccc(-c3ccccc3)nn12,8.49,3.85,-17.12
